Assay outcomes deposited in PubChem by several laboratories.
Autofluor counter: compound fluorescence in toxin protease inhibitor counterscreen | compound autofluorescence counterscreen, microsphere flow cytometry; hits give high values | fluorescence intensity (test concentration not listed) | 360,000 compounds, 3.1% hits; in the data active = fluorescence intensity above about 16000; inconclusive = no clear call, values can overlap the other calls
BoNT F protease: blocks Botulinum neurotoxin F light chain protease | Multiplex microsphere protease cleavage assay, flow cytometry | inhibition, % at 10 µM | AID 588497 | 360,000 compounds, 0.22% hits; in the data active = inhibition above about 35%, passing the limit was not always enough; inconclusive = no clear call, values can overlap the other calls; also: plate controls were buffer without enzyme for full effect and enzyme alone for no effect
VHR inh abs: inhibitors of human VHR1 phosphatase (DUSP3); recombinant VHR phosphatase, pNPP absorbance; inhibition, % at 13.3 µM; 290,000 compounds, 0.52% hits; P51452; in the data active = inhibition above about 50%
BoNT-A LC inh2: BoNT A light chain protease inhibition. multiplex microsphere protease substrate cleavage, flow cytometry. inhibition, % at 10 µM. 360,000 compounds, 0.17% hits; in the data active = inhibition above about 30%; inconclusive = no clear call, values can overlap the other calls; also: plate controls were buffer without enzyme for full effect and enzyme alone for no effect
MazEF act: MazEF (E. coli) toxin RNase activation; FAM/BHQ RNA-DNA oligo cleavage fluorescence, 5 h; activation, % at 20 µM; 350,000 compounds, 0.32% hits; in the data active = activation above about 50%
Anthrax LF prot: anthrax lethal factor protease inhibition; P15917; multiplex microsphere protease cleavage assay, LF; inhibition, % at 10 µM; 360,000 compounds, 0.12% hits; AID 588501; in the data active = inhibition above about 30%; inconclusive = no clear call, values can overlap the other calls; also: plate controls were buffer without enzyme for full effect and enzyme alone for no effect
Target sequence (P15917 whole entry, looked up): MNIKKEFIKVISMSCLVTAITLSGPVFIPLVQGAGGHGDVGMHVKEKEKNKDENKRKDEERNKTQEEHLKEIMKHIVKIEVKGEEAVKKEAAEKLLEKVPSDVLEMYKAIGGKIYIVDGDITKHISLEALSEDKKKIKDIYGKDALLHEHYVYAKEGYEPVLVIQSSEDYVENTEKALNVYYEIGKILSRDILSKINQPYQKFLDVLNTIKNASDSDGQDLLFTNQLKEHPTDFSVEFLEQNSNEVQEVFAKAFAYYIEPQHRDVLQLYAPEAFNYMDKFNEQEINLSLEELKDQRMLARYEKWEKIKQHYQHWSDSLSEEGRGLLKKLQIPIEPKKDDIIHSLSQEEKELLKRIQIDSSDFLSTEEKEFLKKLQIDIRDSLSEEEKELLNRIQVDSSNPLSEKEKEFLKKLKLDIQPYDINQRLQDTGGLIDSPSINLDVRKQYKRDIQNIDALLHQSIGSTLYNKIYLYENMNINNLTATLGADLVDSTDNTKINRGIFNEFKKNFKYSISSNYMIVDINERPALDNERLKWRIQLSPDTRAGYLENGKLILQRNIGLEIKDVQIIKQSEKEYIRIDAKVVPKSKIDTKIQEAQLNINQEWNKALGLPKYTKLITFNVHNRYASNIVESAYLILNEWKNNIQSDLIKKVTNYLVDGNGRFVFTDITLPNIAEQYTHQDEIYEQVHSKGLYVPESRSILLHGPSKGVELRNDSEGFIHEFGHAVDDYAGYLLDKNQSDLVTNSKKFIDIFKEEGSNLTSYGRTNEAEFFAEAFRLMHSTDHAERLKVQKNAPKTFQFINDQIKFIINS
BoNTA LC inh 1: BoNT/A light chain protease inhibition | shares compounds with BoNT F protease | multiplex microsphere protease assay, flow cytometry | inhibition, % at 10 µM | 720 compounds, 3% hits | AID 602139; in the data active = inhibition above about 32%
BoNT-F LC CP1: BoNT/F light chain protease inhibition. 720 tested, under 10 active. inhibition, % at 10 µM. multiplex microsphere protease cleavage assay, flow cytometry. shares compounds with BoNT F protease
LF protease CP1: Bacillus anthracis lethal factor protease inhibition; 720 tested, under 10 active; multiplex microsphere protease cleavage assay, LF; inhibition, % at 10 µM; shares compounds with BoNT F protease; AID 602142
Starred values were filed as active, the others as inactive; ? = inconclusive; / = not tested or not shown. This is a sample that favours compounds with a hit; in the whole collection about 4% have one here. Unless noted, no rule for the calls is given here.

SMILES	Autofluor counter	BoNT F protease	VHR inh abs	BoNT-A LC inh2	MazEF act	Anthrax LF prot	BoNTA LC inh 1	BoNT-F LC CP1	LF protease CP1
Cc1ccc(C(=O)Nc2ccc(S(=O)(=O)N3CCc4ccccc4C3)cc2)o1	8089	36*	-2	4	-3	-3	1	-2	-1
FC(F)(F)c1ccccc1NC(=S)Nc1ccccc1	3205	-37	-15	-4	-2	10	/	/	/
CCOCCCn1c(SCC(=O)NCc2ccco2)nc2c(sc3ccccc32)c1=O	9584	6	8	0	-12	-11	/	/	/
CCCCCCC(=O)Oc1ccc(N2C(=O)CCC2=O)cc1	2099	2	-10	0	-1	2	/	/	/
CCN(Cc1ccccc1)C(c1cc2cc(C)ccc2[nH]c1=O)c1nnnn1CCOC (centres undefined)	4288	5	29	1	9	-2	1	-1	1
Cc1ccccc1Cn1cc(NC(=O)c2cc3nc(-c4ccco4)cc(C(F)(F)F)n3n2)cn1	2908	12	21	0	-6	-2	1	0	-3
O=C(Nc1ccc2nc(-c3cccs3)c(-c3cccs3)nc2c1)NC1CC1	6638	36*	27	83*	10	54*	50*	-1	31*
O=C1c2cccc3c([N+](=O)[O-])ccc(c23)C(=O)N1c1ccccn1	2295	12	-1	2	13	2	/	/	/
CC(C)(C)c1ccc(NC(=O)N2CCCN(c3c(Cl)cncc3Cl)CC2)cc1	/	/	23	/	-8	/	/	/	/
CCOC(=O)C1CCN(CCC(=O)Nc2cc(C)ccc2C)CC1	3509	?	22	1	2	42*	0	-1	-5
O=C(O)C1Nc2c(C(F)(F)F)ccc(Cl)c2C2C=CCC12 (centres undefined)	3213	-19	6	-4	-3	40*	1	-3	-6
CCC(C)N1CCN(S(=O)(=O)c2ccc(NC(C)=O)cc2)CC1 (centres undefined)	4316	8	8	1	-6	3	/	/	/
Fc1ccc(C(c2nnnn2CCc2ccccc2)N2CCCc3ccccc32)cc1 (centres undefined)	5148	-33	0	-2	-2	-6	/	/	/
O=C(CSc1nccc(=O)[nH]1)Nc1ccc2ccccc2c1	4149	-6	/	0	1	1	/	/	/
COc1cc(OC)cc(C(=O)NCC(=O)OC(C)C(=O)NC(C)C2CC3CCC2C3)c1 (centres undefined)	3659	-6	/	0	-10	5	/	/	/
O=C(Nc1ccc(F)cc1)Nc1cccc(Br)c1	3227	?	/	2	12	32*	1	-6	-3
CCOC(=O)c1c(C)[nH]c(C(=O)OCC(=O)N(CC(C)C)c2c(N)n(Cc3ccccc3)c(=O)[nH]c2=O)c1C	5904	5	/	3	-75	5	/	/	/
CC(CCc1ccccc1)NC(=O)CSc1ccccn1 (centres undefined)	4948	-2	20	0	10	-6	/	/	/
Cc1nn(C)c(C)c1NC(=O)c1cc2nc(-c3ccco3)cc(C(F)(F)F)n2n1	3882	-1	8	0	7	-4	0	0	4
Cc1ccccc1OCC(O)Cn1c(=N)n(Cc2ccccc2)c2ccccc21 (centres undefined)	4759	-4	-5	0	39	-3	/	/	/
N#Cc1ccccc1NC(=O)CN1CCN(Cc2ccccc2)CC1	3660	46*	30	2	-1	-1	-2	-7	1
C=CCN(CC=C)C(=S)NC(=O)c1ccc(OC)cc1	3335	-3	14	0	-9	-4	/	/	/
CCc1cc(C(=O)c2ccc(Br)cc2)c(NC(=O)CN(CC)CC)s1	4112	?	11	-2	-6	32*	0	-4	-1
Cc1cccc(S(=O)(=O)NNC(=O)Cc2cccn2C)c1	4632	3	11	0	0	3	/	/	/
COc1ccc(C(=O)CSc2nnc(CN3CCCC3)n2-c2ccc(F)cc2)c(OC)c1	2755	39*	2	4	-1	-2	-1	-5	0
COc1cc(OC)cc(C(=O)Nn2cnnc2)c1	3694	?	6	3	6	37*	0	-6	-2
CCn1c2ccccc2c2cc(NC(=O)c3ccc(Br)o3)ccc21	4789	10	12	77*	9	43*	5	-10	-2
